Compounds with a hit are over-represented: about 2.2% of the library has one in this group of screens.
Vaccinia Venus: qHTS for Stage-Specific Inhibitors of Vaccinia Orthopoxvirus: Venus Reporter Primary qHTS; AID 720580, 2013; Potency, µM (series often up to 36.5 µM), for the others: at the top dose activity change, negative = inhibition, hits mostly inhibitors; 0.46% of 330,000 active; Vaccinia virus Venus reporter expression, fluorescence; calls by dose curve; tested in A549 cells; further: nearly all actives have a fitted effect of over 30% in size
Vaccinia mCherry: qHTS for Stage-Specific Inhibitors of Vaccinia Orthopoxvirus: mCherry Reporter Primary qHTS | Vaccinia virus mCherry reporter infection, fluorescence | Potency, µM (doses to about 36.5 µM), for inactives: at the top dose activity change, negative = inhibition, actives largely listed as inhibitors | 0.63% of 310,000 active | AID 720579, 2013; calls by dose curve; tested in A549 cells; further: nearly all actives have a fitted effect of over 35% in size
Giardia FBPA inh: qHTS Assay for Inhibitors of Fructose-1,6-bisphosphate Aldolase from Giardia Lamblia; A8B2U2; purified Giardia FBPA; Potency, µM (series often up to 59.6 µM), for the others: top-dose activity, negative = inhibition, most hits filed as inhibitors; 0.71% of 290,000 active; AID 2451, 2010; active means well fitted inhibition curve with a large enough effect; inconclusive means small, poorly fitted or top-dose-only effect, or effect the other way; further: nearly all actives have a fitted effect of over 55% in size
Target sequence (A8B2U2 whole entry, looked up): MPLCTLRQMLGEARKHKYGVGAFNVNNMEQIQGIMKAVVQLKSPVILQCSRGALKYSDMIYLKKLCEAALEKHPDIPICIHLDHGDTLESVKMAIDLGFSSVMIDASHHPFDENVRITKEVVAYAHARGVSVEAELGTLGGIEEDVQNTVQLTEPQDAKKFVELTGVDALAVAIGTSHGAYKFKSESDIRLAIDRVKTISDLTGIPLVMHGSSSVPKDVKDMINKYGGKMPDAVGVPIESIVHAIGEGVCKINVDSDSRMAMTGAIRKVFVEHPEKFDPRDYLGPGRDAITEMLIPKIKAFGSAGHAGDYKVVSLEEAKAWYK
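40 nM FBPA preincubated 10 min at RT with compound (up to 57.5 uM final), then substrate plus GAPDH/TPI/NAD/arsenate coupling and diaphorase/resazurin added. Fluorescence read after 20 min at RT, 525/598 nm.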
FMDV antiviral: High Throughput Screening for Foot and Mouth Disease Virus Antivirals; FMDV antiviral cell-based qHTS; Potency, µM (series often up to 57.9 µM), without a hit: at the top dose activity change, negative = inhibition, actives largely listed as inhibitors; 1.2% of 410,000 active; calls by dose curve; tested in HEK293T cells; further: read-out not given here; nearly all actives have a fitted effect of over 45% in size
The depositor's hits bear a star. On the % scale 0 is the no-effect control and ±100 the full control effect; potency means the concentration at half of the fitted maximal effect.

For CC(NS(=O)(=O)OCC(Cl)(Cl)Cl)c1ccc(C(C)(C)C)cc1 (stereo not drawn) the results were Vaccinia Venus 20µM*, Vaccinia mCherry 11µM*, Giardia FBPA inh 1% and FMDV antiviral 22µM*.
O=C1c2cc(O)cc(O)c2OC[C@@H]1c1ccc(O)c(O)c1 was read as Giardia FBPA inh -15%.
Cc1cccc2sc(NC(=O)CN(C)S(=O)(=O)c3cccs3)nc12 was read as Vaccinia Venus inconclusive, Giardia FBPA inh -9% and FMDV antiviral 40µM*.
Cc1cc(C)c2c(N)c(C(=O)Nc3ncc(C)s3)sc2n1 was read as Vaccinia Venus -24%, Vaccinia mCherry -2%, Giardia FBPA inh -19% and FMDV antiviral 5µM*.
For CCN1CCN(Cc2ccc(NC(=O)c3ccc(C)c(NC(=O)c4c[nH]c5cc(C(F)(F)F)ccc5c4=O)c3)cc2C(F)(F)F)CC1 the results were Vaccinia Venus 14µM*, Vaccinia mCherry inconclusive, Giardia FBPA inh -1% and FMDV antiviral inconclusive.
COc1ccc(-c2nnc(SCc3ccccn3)n2C)cc1 was read as Vaccinia Venus -9%, Vaccinia mCherry -20%, Giardia FBPA inh 3% and FMDV antiviral 35%.
Screening Cc1[nH]c2ccccc2c1C(=O)CNc1ccc(Br)cc1 returned Vaccinia Venus -14% and Vaccinia mCherry -14%.
Screening O=C(CN1C(=O)c2ccccc2S1(=O)=O)c1ccccc1 returned Vaccinia Venus -12%, Giardia FBPA inh 0% and FMDV antiviral inconclusive.
Screening C/C(=N\NC(N)=S)c1ccc(Cl)s1 returned Vaccinia Venus inconclusive, Vaccinia mCherry 0.35µM*, Giardia FBPA inh 0% and FMDV antiviral -25%.
`COc1ccccc1-n1cc(C(=O)NCCN2Cc3ccccc3OC(c3ccsc3)C2)cn1` (stereo not drawn) gave Vaccinia Venus 0%, Vaccinia mCherry -17% and FMDV antiviral -9%.
Screening N#CC(C#N)=C1C=CC=CN1/C(=C\c1ccco1)C(=O)c1ccc(Cl)cc1 returned Vaccinia Venus 28µM*, Vaccinia mCherry inconclusive, Giardia FBPA inh -5% and FMDV antiviral inconclusive.
`COC(=O)N1C(=O)[C@@](CC(C)C)(c2ccccc2)N1C(=O)OC` gave Giardia FBPA inh 0%.
C/C=C\C1=CCCC1Nc1ncnc2ccc(-c3c(C)noc3C)cc12 (stereo not drawn) was read as Giardia FBPA inh -6%.
For CO[C@H]1[C@H](NC(=O)c2ccsc2)c2ccccc2C12CCN(Cc1cc(Cl)ccc1O)CC2 the results were Vaccinia Venus -18%, Vaccinia mCherry -28% and FMDV antiviral -11%.
Screening Cc1ccc(NC2=CC(=O)c3sc(C)nc3C2=O)cc1 returned Giardia FBPA inh -11% and FMDV antiviral inconclusive.
For CCCCOc1ccc(C(O)C(CN2CCCCC2)c2ccccc2)cc1 (stereo not drawn) the results were Vaccinia Venus -9%, Vaccinia mCherry -10%, Giardia FBPA inh -6% and FMDV antiviral inconclusive.
Screening O=C(c1cc2nc(-c3ccc(F)cc3)cc(C(F)(F)F)n2n1)N1CCCCC1c1cccnc1 (stereo not drawn) returned Vaccinia Venus inconclusive, Vaccinia mCherry inconclusive, Giardia FBPA inh 6% and FMDV antiviral 18µM*.
Screening CN(C)S(=O)(=O)c1ccc(C(=O)NCCN2C(=O)S/C(=C\c3cccnc3)C2=O)cc1 returned Vaccinia Venus -4%, Vaccinia mCherry -2%, Giardia FBPA inh -10% and FMDV antiviral 26%.
`Cc1oc(-c2ccccc2NC(=O)c2ccccc2)nc1CNC(=O)c1cccc(-n2cccn2)c1` gave Vaccinia Venus 14%, Vaccinia mCherry -6% and FMDV antiviral 1%.
For O=C(NCc1cccc(Cl)c1)c1cc(COc2ccc3ncccc3c2)on1 the results were Vaccinia Venus -22%, Vaccinia mCherry inconclusive, Giardia FBPA inh 2% and FMDV antiviral 16µM*.
`Cc1cccc2sc(NC(=O)CN(C)S(=O)(=O)c3ccc(Br)s3)nc12` gave Vaccinia Venus inconclusive, Giardia FBPA inh -3% and FMDV antiviral inconclusive.
For O=C(Nc1ccccc1)c1nc(S(=O)(=O)Cc2ccccc2F)ncc1Cl the results were Vaccinia Venus -16% and Vaccinia mCherry -12%.
`O=C(Nc1cc(F)ccc1F)N1CCN(c2ccnc3cc(Cl)ccc23)CC1` gave Giardia FBPA inh 0% and FMDV antiviral 32µM*.
Screening COc1ccc(NCC(O)COc2ccc(C(C)(C)C)cc2)cc1 (stereo not drawn) returned Vaccinia Venus -20%, Vaccinia mCherry -9%, Giardia FBPA inh -6% and FMDV antiviral -11%.
For COc1cccc(CN2C(=O)NC(C)(C3CCN(Cc4cc(Cl)ccc4O)CC3)C2=O)c1OC (stereo not drawn) the results were Vaccinia Venus -24%, Vaccinia mCherry -10% and FMDV antiviral -24%.
`CCOC(=O)c1ccc(NC(=O)CCc2nc(-c3ccccc3Cl)no2)cc1` gave Giardia FBPA inh -3% and FMDV antiviral -9%.
Cc1cc(C)nc(Sc2ccc3nnnn3n2)n1 was read as Vaccinia Venus 3.5µM*, Vaccinia mCherry 0.5µM*, Giardia FBPA inh 6% and FMDV antiviral 3%.
For S=c1nc(-c2ccc(Cl)cc2)[nH][nH]1 the results were Vaccinia Venus -14%, Vaccinia mCherry -2%, Giardia FBPA inh 4% and FMDV antiviral -15%.
`CCCCCn1c(Sc2nc3ccccc3s2)nc2c1c(=O)[nH]c(=O)n2C` gave Vaccinia Venus 10µM*, Vaccinia mCherry 10µM* and Giardia FBPA inh -14%.
For O=c1[nH]c(=O)n(C2C[C@H](O)[C@@H](CO)O2)cc1C(F)(F)F (stereo partly drawn) the results were Vaccinia Venus inconclusive, Vaccinia mCherry 0.5µM* and FMDV antiviral -6%.
CC(C)c1c(C(=O)N(C)Cc2cccc3ncccc23)cnn1-c1nccc(-c2ccco2)n1 was read as Vaccinia Venus -29%, Vaccinia mCherry inconclusive and FMDV antiviral inconclusive.
`Cn1nnnc1Sc1ncnc2scc(-c3cccs3)c12` gave FMDV antiviral 22µM*.
COc1ccc2cc3c(N)nn(C(=O)C4CCC(C(C)(C)C)CC4)c3nc2c1 (stereo not drawn) was read as Vaccinia Venus 14µM*, Vaccinia mCherry inconclusive, Giardia FBPA inh -4% and FMDV antiviral -22%.
O=[N+]([O-])c1cccc(C=NNc2ccc3ccccc3n2)c1O was read as Vaccinia Venus inconclusive, Vaccinia mCherry inconclusive and FMDV antiviral 10µM*.
Screening O=[N+]([O-])c1ccc(/C=C/c2cc(Cl)nc3ccccc23)cc1 returned Vaccinia Venus -17% and Vaccinia mCherry -24%.
`O=C1c2cccc(OCC(=O)N3CCCc4ccccc43)c2CCN1Cc1ccc(F)cc1` gave Vaccinia Venus -12%, Vaccinia mCherry -8%, Giardia FBPA inh -3% and FMDV antiviral 20µM*.

From PubChem
